{"source": "paper PMC4336329", "about": "(PLoS ONE, 2015)", "note": "About 14,000 (4.5%) of roughly 310,000 compounds showed an effect of 50% or more. The effect is printed as a negative number. For the sample, strong results were picked, then their nearest neighbours and some compounds at random.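 Also: peak tail current of the secondary pulse compared with the same well before compound.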", "data": [{"biological_target": "human ether-à-go-go-related gene (hERG) potassium channel (human, UniProt Q12809)", "sequence (Q12809 whole entry, looked up)": "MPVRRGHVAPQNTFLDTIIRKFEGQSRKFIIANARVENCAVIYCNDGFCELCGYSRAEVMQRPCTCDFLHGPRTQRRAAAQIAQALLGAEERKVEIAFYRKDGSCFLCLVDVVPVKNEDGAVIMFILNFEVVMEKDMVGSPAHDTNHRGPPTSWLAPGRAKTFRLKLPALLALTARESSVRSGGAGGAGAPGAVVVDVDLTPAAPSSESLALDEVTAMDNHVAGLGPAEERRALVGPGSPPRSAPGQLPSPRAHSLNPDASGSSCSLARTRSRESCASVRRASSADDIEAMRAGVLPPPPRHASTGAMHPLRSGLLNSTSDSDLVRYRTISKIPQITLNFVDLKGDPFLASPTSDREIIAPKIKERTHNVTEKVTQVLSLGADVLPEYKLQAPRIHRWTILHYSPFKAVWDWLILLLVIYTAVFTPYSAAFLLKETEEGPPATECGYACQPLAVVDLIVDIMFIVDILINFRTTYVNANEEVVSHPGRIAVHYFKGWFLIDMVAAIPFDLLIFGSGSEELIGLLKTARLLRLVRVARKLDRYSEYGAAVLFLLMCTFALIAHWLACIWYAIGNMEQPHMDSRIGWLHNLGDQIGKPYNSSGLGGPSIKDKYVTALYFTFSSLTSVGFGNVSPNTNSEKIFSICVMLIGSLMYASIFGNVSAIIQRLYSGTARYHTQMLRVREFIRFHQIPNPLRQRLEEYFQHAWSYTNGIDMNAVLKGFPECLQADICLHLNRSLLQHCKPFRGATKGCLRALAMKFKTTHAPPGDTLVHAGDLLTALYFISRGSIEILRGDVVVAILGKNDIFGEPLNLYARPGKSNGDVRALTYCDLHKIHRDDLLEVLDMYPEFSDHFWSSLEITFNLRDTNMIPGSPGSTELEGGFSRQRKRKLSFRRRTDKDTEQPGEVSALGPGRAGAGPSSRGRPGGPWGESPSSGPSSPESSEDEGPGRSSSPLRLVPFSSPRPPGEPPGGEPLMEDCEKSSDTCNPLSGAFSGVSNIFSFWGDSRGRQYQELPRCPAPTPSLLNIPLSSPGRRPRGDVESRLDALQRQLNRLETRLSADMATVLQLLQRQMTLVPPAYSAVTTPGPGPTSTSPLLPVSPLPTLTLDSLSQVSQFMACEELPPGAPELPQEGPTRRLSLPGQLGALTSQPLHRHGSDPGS", "test": "primary screen, population patch clamp on CHO cells stably expressing hERG; higher = less effect of the substance", "units": {"hERG current change (%, negative = inhibition) at 10uM": "%"}, "values": [{"smiles": "N/C(=N\\OC(=O)c1ccccc1[N+](=O)[O-])c1cccnc1", "hERG current change (%, negative = inhibition) at 10uM": -2.9}, {"smiles": "Cc1sc2ncnc(N/N=C/c3cccc(O)c3)c2c1C", "hERG current change (%, negative = inhibition) at 10uM": -61.9}, {"smiles": "COc1ccc(/C(N)=N/OC(=O)CCCc2ccccc2)cc1", "hERG current change (%, negative = inhibition) at 10uM": -11.3}, {"smiles": "CN1CCN(C(=O)C2CCN(c3ncnc4c3nc3n4CCCCC3)CC2)CC1", "hERG current change (%, negative = inhibition) at 10uM": 17.7}, {"smiles": "Cc1cccc(N2CCN(CC(=O)NCc3ccc(Cl)cc3)CC2)c1C", "hERG current change (%, negative = inhibition) at 10uM": -29.2}, {"smiles": "O=C(c1cccc(Br)c1)N1CCN(c2ccccn2)CC1", "hERG current change (%, negative = inhibition) at 10uM": -4.19}, {"smiles": "C#Cc1ccc(C(=O)NCc2ccc(N3CCCC3=O)cc2)cc1", "hERG current change (%, negative = inhibition) at 10uM": 20.2}, {"smiles": "O=C(Nc1ccon1)C(Sc1ccccc1)c1ccccc1", "note": "(centres unmarked)", "hERG current change (%, negative = inhibition) at 10uM": -8.32}, {"smiles": "CC1(OC(=O)CCc2ccccc2)C(=O)C=C2C=C3CCCN3C=C2C1=O", "note": "(centres unmarked)", "hERG current change (%, negative = inhibition) at 10uM": -1.36}, {"smiles": "COC(=O)c1sccc1NC(=O)Nc1ccc(OC)cc1OC", "hERG current change (%, negative = inhibition) at 10uM": -20.3}, {"smiles": "CCOC(=O)c1cnc2ccccc2c1Nc1ccc2c(c1)OCCO2", "hERG current change (%, negative = inhibition) at 10uM": -12.3}, {"smiles": "CCOc1ccc(CN(C)CC(=O)NCc2ccccc2)cc1", "hERG current change (%, negative = inhibition) at 10uM": -76.1}, {"smiles": "O=C(NNC(=O)c1cnccn1)c1ccc(Cl)cc1", "hERG current change (%, negative = inhibition) at 10uM": 10.1}, {"smiles": "Cc1ncc(C[n+]2csc(CCOC(=O)CC34CC5CC(CC(C5)C3)C4)c2C)c(N)n1.Cl.[Cl-]", "hERG current change (%, negative = inhibition) at 10uM": -4.79}, {"smiles": "COc1ccccc1NC(=O)CC(c1ccc(OC(C)C)cc1)c1ccccc1OC", "note": "(centres unmarked)", "hERG current change (%, negative = inhibition) at 10uM": -1.62}, {"smiles": "BrC(/C=C\\c1ccccc1)=N/Nc1nc(N2CCOCC2)nc(N2CCOCC2)n1", "hERG current change (%, negative = inhibition) at 10uM": -39}, {"smiles": "Cc1cccc(OCC(=O)N2CCN(Cc3ccc([N+](=O)[O-])cc3)CC2)c1.O=C(O)C(=O)O", "hERG current change (%, negative = inhibition) at 10uM": -73}, {"smiles": "O=C(O)CC1(CC(=O)NCc2cc(F)cc3c2OCOC3)CCCCC1", "hERG current change (%, negative = inhibition) at 10uM": 6.25}, {"smiles": "CCc1ccc2[nH]c(=O)c(CN(CCO)C(=O)NCc3ccccc3)cc2c1", "hERG current change (%, negative = inhibition) at 10uM": 3.64}, {"smiles": "Cc1ccc(Cn2c(=O)c3c(nc4n3CCN4Cc3ccco3)n(C)c2=O)cc1", "hERG current change (%, negative = inhibition) at 10uM": -17.9}, {"smiles": "CSc1ccccc1C(=O)C1CCCN(Cc2ccccn2)C1", "note": "(centres unmarked)", "hERG current change (%, negative = inhibition) at 10uM": -12.6}, {"smiles": "Cc1cnc(C(=O)N2CCCC(C(=O)c3ccc(C(C)(C)C)cc3)C2)cn1", "note": "(centres unmarked)", "hERG current change (%, negative = inhibition) at 10uM": -20.7}, {"smiles": "O=C(Nc1cnn(Cc2ccccc2)c1)c1cc2nc(-c3ccco3)cc(C(F)(F)F)n2n1", "hERG current change (%, negative = inhibition) at 10uM": 7.2}, {"smiles": "CN=c1scc(C)n1/N=C/c1cc(Br)c(O)c(OC)c1", "hERG current change (%, negative = inhibition) at 10uM": 15.8}, {"smiles": "NC(=O)C1CCN(c2oc(/C=C/c3ccc(F)cc3)nc2S(=O)(=O)c2ccccc2)CC1", "hERG current change (%, negative = inhibition) at 10uM": 5.52}, {"smiles": "CN(CC(=O)Nc1cccc(F)c1)C(=O)c1ccc(NC2CC2)c([N+](=O)[O-])c1", "hERG current change (%, negative = inhibition) at 10uM": -68.5}, {"smiles": "CCOP(=O)(OCC)c1nc(-c2ccc(Br)cc2)oc1N1CCCCC1", "hERG current change (%, negative = inhibition) at 10uM": -65.3}, {"smiles": "COc1ccc(C(=O)N2CCC(N3CCN(c4ccccc4)CC3)CC2)cc1.O=C(O)C(=O)O", "hERG current change (%, negative = inhibition) at 10uM": -57.6}, {"smiles": "O=C(NCc1cccnc1)C1CCC(CNS(=O)(=O)c2cccc3nsnc23)CC1", "note": "(centres unmarked)", "hERG current change (%, negative = inhibition) at 10uM": -9.63}, {"smiles": "CC(=O)Nc1ccc(S(=O)(=O)N2CCN(c3cc(C)nc4ccccc34)CC2)cc1", "hERG current change (%, negative = inhibition) at 10uM": -88.5}, {"smiles": "Cc1ccc(-c2nn3c(C)nnc3c3ccccc23)cc1S(=O)(=O)NCCO", "hERG current change (%, negative = inhibition) at 10uM": 11}, {"smiles": "O=C(CCNC(=O)c1ccc([N+](=O)[O-])cc1)NCCc1ccc(Cl)cc1", "hERG current change (%, negative = inhibition) at 10uM": -40.4}, {"smiles": "CCOC(=O)c1c(NC(=O)c2cccc(N3C(=O)CCC3=O)c2)sc(C)c1C", "hERG current change (%, negative = inhibition) at 10uM": 5.4}, {"smiles": "COC(=O)c1cc(C(=O)N2CCN(c3ncccn3)CC2)cc([N+](=O)[O-])c1", "hERG current change (%, negative = inhibition) at 10uM": -5.19}, {"smiles": "COC(=O)c1sccc1NC(=O)Nc1ccccc1OC", "hERG current change (%, negative = inhibition) at 10uM": -41.4}, {"smiles": "COc1cc(OC)c2c(C)cc(=O)oc2c1C(CCN1CCOCC1)c1ccc2c(c1)OCO2", "note": "(centres unmarked)", "hERG current change (%, negative = inhibition) at 10uM": -68.4}, {"smiles": "Fc1cccc(Cl)c1CSc1ccc2nnc(-c3ccccn3)n2n1", "hERG current change (%, negative = inhibition) at 10uM": -13.5}, {"smiles": "CC#CCN1c2ccccc2[C@]23C[C@@H](C(=O)OC)N(C(=O)c4ccco4)C2=NC(C(=O)OC)=C(C(=O)OC)[C@H]13", "hERG current change (%, negative = inhibition) at 10uM": -2.03}, {"smiles": "CCCCCC(=O)Nc1ccc(N2CCN(C(=O)c3ccccc3)CC2)cc1", "hERG current change (%, negative = inhibition) at 10uM": -62.8}, {"smiles": "Cc1nc(NCCc2ccc(S(N)(=O)=O)cc2)c2c(C)c(C)sc2n1", "hERG current change (%, negative = inhibition) at 10uM": 4.01}, {"smiles": "CN(CC(=O)Nc1cccc(F)c1)C(=O)c1ccc(N2CCCC2)c([N+](=O)[O-])c1", "hERG current change (%, negative = inhibition) at 10uM": -46.7}, {"smiles": "C/C(CC(=O)Nc1ccc2c(c1)OCCO2)=N\\NC(=O)Cc1ccccc1", "hERG current change (%, negative = inhibition) at 10uM": -9.4}, {"smiles": "CC1(C)CC(=O)C=C(c2cccc3c2oc2ccccc23)C1", "hERG current change (%, negative = inhibition) at 10uM": -2.67}, {"smiles": "O=[N+]([O-])c1ccc(N2CCN(c3ccc([N+](=O)[O-])cc3CO)CC2)c(CO)c1", "hERG current change (%, negative = inhibition) at 10uM": -64.7}, {"smiles": "Cc1cc(S(=O)(=O)Nc2ccc3c(c2)COC3=O)ccc1F", "hERG current change (%, negative = inhibition) at 10uM": 7.2}, {"smiles": "O=C(c1ccc2nc(-c3ccco3)c(-c3ccco3)nc2c1)N1CCN(c2ncccn2)CC1", "hERG current change (%, negative = inhibition) at 10uM": -67.8}, {"smiles": "Cc1ccc(C(=O)c2coc3ccc(OCC(=O)O)cc23)cc1", "hERG current change (%, negative = inhibition) at 10uM": 2.16}, {"smiles": "CC(=O)NN1C(=O)/C(=C2/Sc3ccc(Cl)cc3N2C)SC1=S", "hERG current change (%, negative = inhibition) at 10uM": 10.6}, {"smiles": "O=C(c1cc(-c2ccncc2)nc2ccc(Cl)cc12)N1CCN(Cc2ccc3c(c2)OCO3)CC1", "hERG current change (%, negative = inhibition) at 10uM": -46.7}, {"smiles": "COc1ccc(/C=N/NC(=O)c2cccc(OC(F)(F)C(F)F)c2)c(OC)c1OC", "hERG current change (%, negative = inhibition) at 10uM": -3.77}, {"smiles": "CC(C)NC(=S)N1CCC(Cc2ccccc2)CC1", "hERG current change (%, negative = inhibition) at 10uM": -2.26}, {"smiles": "O=C(Nc1ccc(S(=O)(=O)N2CCCCCC2)cc1)c1ccc(Br)o1", "hERG current change (%, negative = inhibition) at 10uM": -14.5}, {"smiles": "CCOc1cc2c(cc1OCC)-n1cccc1C(c1ccc(C)cc1C)NC2.Cl", "note": "(centres unmarked)", "hERG current change (%, negative = inhibition) at 10uM": -0.599}, {"smiles": "Cc1cc2c(cc1S(=O)(=O)Nc1cccc(F)c1)n(C)c(=O)c(=O)n2C", "hERG current change (%, negative = inhibition) at 10uM": -10.9}, {"smiles": "CN(Cc1ccc(C(F)(F)F)cc1)C(=O)c1ccc(Oc2ccccc2)cc1", "hERG current change (%, negative = inhibition) at 10uM": 13.1}, {"smiles": "N#Cc1ccccc1NC(=O)COC(=O)CCc1ccccc1", "hERG current change (%, negative = inhibition) at 10uM": -14.9}, {"smiles": "COCCn1c(SCC(=O)Nc2ccc3c(c2)CCC3)nc2ccccc2c1=O", "hERG current change (%, negative = inhibition) at 10uM": 4.46}, {"smiles": "Cc1csc(NC(=O)CCC(=O)N(CC(=O)NC2CCCC2)c2ccccc2)n1", "hERG current change (%, negative = inhibition) at 10uM": -3.43}, {"smiles": "Cc1cccc(NC(=O)CCN2CCC(C(N)=O)CC2)c1", "hERG current change (%, negative = inhibition) at 10uM": 9.57}, {"smiles": "Cc1c(/C=N/NC(=O)c2ccc(Br)o2)cnn1C", "hERG current change (%, negative = inhibition) at 10uM": 21}, {"smiles": "COc1ccccc1C1CCN(Cc2ccccc2)CC1", "hERG current change (%, negative = inhibition) at 10uM": -34.5}, {"smiles": "N=c1c(C(=O)NC2CCCCC2)cc2c(=O)n3ccccc3nc2n1CCc1ccccc1", "hERG current change (%, negative = inhibition) at 10uM": -81.1}]}]}
